Reference: PubChem BioAssay AID1159580 (chemical genetic matrix, 2015)
The whole screen tested about 5,500 compounds, of which about 2,000 (36%) were called active. Inconclusive results (about 18%) are left out. No stated cut-off is given here; in the data, active means normalized growth mostly below about 0.91 (no sharp cut-off); inconclusive means no clear call, values can overlap the other calls; inactive means mostly above about 0.92. Some of the results follow.

Experiment: chemical genetic growth profiling, strain panel (AID 1159580);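 further: tested at 20 µM; growth read once vehicle control cultures reached saturation at 30 °C; 1 = growth at the plate median or of vehicle wells; lower values mean less growth of the strain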
Conditions: S. cerevisiae deletion strains, growth OD

Measured: normalized growth

CC1CC2C3CC(F)C4=CC(=O)C=CC4(C)C3(F)C(O)CC2(C)C1(O)C(=O)CO (centres undefined)
inactive: locus YAL013W, strain DEP1, hits give low values 1.03 | locus YAL021C, strain ccr4, hits give low values 0.997 | locus YAL026C, strain drs2, hits give low values 1 | locus YAL030W, strain snc1, hits give low values 1 | locus YBL061C, strain skt5, hits give low values 0.996 | locus YBR009C, strain hhf1, hits give low values 0.997 | locus YBR021W, strain FUR4, hits give low values 1.03 | locus YBR023C, strain chs3, hits give low values 0.988 | locus YBR171W, strain sec66, hits give low values 0.997 | locus YBR229C, strain ROT2, hits give low values 1.01 | locus YBR231C, strain swc5, hits give low values 0.992 | locus YBR279W, strain paf1, hits give low values 0.989 | locus YCL011C, strain gbp2, hits give low values 0.992 | locus YCL016C, strain dcc1, hits give low values 0.98 | locus YCL029C, strain bik1, hits give low values 1.03 | locus YCL061C, strain MRC1, hits give low values 0.999 | locus YCL069W, strain vba3, hits give low values 1.01 | locus YCR088W, strain abp1, hits give low values 1 | locus YDL005C, strain med2, hits give low values 0.993 | locus YDL035C, strain GPR1, hits give low values 1.05 | locus YDL040C, strain nat1, hits give low values 0.997 | locus YDL074C, strain BRE1, hits give low values 1.09 | locus YDL101C, strain DUN1, hits give low values 1.02 | locus YDL134C, strain PPH21, hits give low values 1.01 | locus YDL185W, strain tfp1, hits give low values 1.03 | locus YDL192W, strain arf1, hits give low values 1.03 | locus YDR001C, strain nth1, hits give low values 1.01 | locus YDR069C, strain doa4, hits give low values 1.01 | locus YDR101C, strain arx1, hits give low values 1.02 | locus YDR137W, strain rgp1, hits give low values 0.995 | locus YDR150W, strain NUM1, hits give low values 1.03 | locus YDR159W, strain sac3, hits give low values 1.01 | locus YDR162C, strain NBP2, hits give low values 1.02 | locus YDR195W, strain ref2 0.968 | locus YDR297W, strain sur2, hits give low values 0.99 | locus YDR318W, strain mcm21, hits give low values 1.05 | locus YDR334W, strain swr1, hits give low values 0.994 | locus YDR335W, strain msn5, hits give low values 1 | locus YDR388W, hits give low values 1.01 | locus YDR392W, strain spt3, hits give low values 0.995 | locus YDR502C, strain sam2, hits give low values 1.02 | locus YEL003W, strain gim4, hits give low values 1.01 | locus YEL037C, strain rad23, hits give low values 1 | locus YEL061C, strain CIN8 (second series), hits give low values 1.01 | locus YEL061C, strain CIN8, hits give low values 1.01 | locus YER015W, strain faa2, hits give low values 1 | locus YER016W, strain bim1, hits give low values 0.995 | locus YER110C, hits give low values 1.03 | locus YER111C, strain swi4, hits give low values 1 | locus YER155C, strain BEM2 (second series), hits give low values 1.03 | locus YER155C, strain BEM2, hits give low values 0.999 | locus YER167W, strain BCK2, hits give low values 1.05 | locus YFR010W, strain ubp6, hits give low values 1.01 | locus YGL078C, strain dbp3, hits give low values 1.02 | locus YGL086W, strain mad1, hits give low values 1.04 | locus YGL167C, strain pmr1, hits give low values 0.991 | locus YGL173C, strain kem1, hits give low values 1.01 | locus YGL227W, strain vid30, hits give low values 0.998 | locus YGL240W, strain doc1, hits give low values 1 | locus YGL248W, strain PDE1, hits give low values 1.01 | locus YGL253W, strain hxk2, hits give low values 0.983 | locus YGR078C, strain PAC10, hits give low values 1.04 | locus YGR135W, strain pre9, hits give low values 1.03 | locus YGR229C, strain SMI1, hits give low values 1.02 | locus YGR252W, strain gcn5, hits give low values 1.06 | locus YHR013C, strain ard1, hits give low values 0.985 | locus YHR027C, strain rpn1, hits give low values 1.01 | locus YHR030C, strain SLT2, hits give low values 1.02 | locus YHR079C, strain IRE1 (second series), hits give low values 1.02 | locus YHR094C, strain hxt1, hits give low values 1.02 | locus YHR129C, strain ARP1, hits give low values 1.01 | locus YHR142W, strain chs7, hits give low values 0.995 | locus YHR200W, strain rpn10, hits give low values 1.03 | locus YIL066C, strain RNR3, hits give low values 1.04 | locus YIL073C, strain SPO22, hits give low values 1.1 | locus YIL125W, strain kgd1, hits give low values 1.02 | locus YIR030C, strain dcg1, hits give low values 1.02 | locus YJL092W, strain hpr5, hits give low values 1 | locus YJL095W, strain BCK1 (second series), hits give low values 0.997 | locus YJL095W, strain BCK1, hits give low values 1.02 | locus YJL115W, strain asf1, hits give low values 1.01 | locus YJL129C, strain trk1, hits give low values 0.997 | locus YJL134W, strain LCB3, hits give low values 1.02 | locus YJL154C, strain vps35, hits give low values 1.01 | locus YJL164C, strain tpk1, hits give low values 1.01 | locus YJL166W, strain qcr8, hits give low values 0.993 | locus YJL168C, strain set2, hits give low values 1.02 | locus YJL187C, strain SWE1 (second series), hits give low values 1.02 | locus YJL187C, strain SWE1, hits give low values 0.986
